Source: PubChem BioAssay (several laboratories)
PrP UTR inh = suppresses PrP 5' UTR mRNA reporter expression; cell-based PrP 5' UTR mRNA reporter, plate reader; inhibition, % (test concentration not listed); 0.35% of 340,000 active; AID 488862; in the data active means inhibition above about 52%; further: 0 = median of the neutral control wells
PrPC surface inh = inhibitors of human cell surface prion protein PrPC; 0.43% of 370,000 active; inhibition, % at 13.8 µM; TR-FRET read-out; in the data active means inhibition above about 24%; further: 0% = median of the test wells and 100% = reference compound wells
Mtb hypoxia rep = Mtb hypoxia fluorescent reporter inhibition | M. tuberculosis hypoxia-regulated fluorescent reporter, fluorescence | fluorescence inhibition, % (test concentration not listed) | 0.1% of 300,000 active; in the data active means fluorescence inhibition mostly above about 23%, no sharp cut-off; inactive means mostly below about 17%
MazF activator = MazEF (E. coli) toxin RNase activation. activation, % at 20 µM. 0.32% of 350,000 active. P0AE70. FAM/BHQ RNA-DNA oligo cleavage fluorescence, 5 h. AID 504720; in the data active means activation above about 50%
Target sequence (P0AE70 whole entry, looked up): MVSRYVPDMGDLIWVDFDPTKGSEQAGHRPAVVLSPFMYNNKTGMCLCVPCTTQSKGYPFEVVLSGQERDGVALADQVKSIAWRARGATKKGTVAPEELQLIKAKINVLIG
SARS 3CLpro inh = SARS-CoV 3CLpro protease inhibition. P0C6X7. recombinant SARS-CoV 3CLpro, quenched FRET peptide cleavage. inhibition, % at 6 µM. 0.14% of 290,000 active; in the data active means inhibition above about 12%
VHR inh abs = DUSP3 (human) phosphatase inhibition; P51452; recombinant VHR phosphatase, pNPP absorbance; inhibition, % at 13.3 µM; 0.52% of 290,000 active; AID 1654; in the data active means inhibition above about 50%
Target sequence (P51452 whole entry, looked up): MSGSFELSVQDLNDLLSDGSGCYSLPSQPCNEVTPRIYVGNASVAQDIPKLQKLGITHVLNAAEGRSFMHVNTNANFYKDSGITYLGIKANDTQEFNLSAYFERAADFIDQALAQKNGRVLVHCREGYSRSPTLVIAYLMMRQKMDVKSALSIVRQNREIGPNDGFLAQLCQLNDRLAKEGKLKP
* = called active by the depositor; . = no result shown; + = active, no number; ! = not active in a repeat. Rows were chosen to be rich in hits. Some 1.5% of all compounds tested hit in one or more screens of this group.

SMILES	PrP UTR inh	PrPC surface inh	Mtb hypoxia rep	MazF activator	SARS 3CLpro inh	VHR inh abs
CCC(/C=C1\Sc2ccc(OC)cc2N1CC)=C\c1sc2ccc(OC)cc2[n+]1CCCS(=O)(=O)[O-]	7	5	68*	3	3	7
N#C/C(=C/c1ccc(-c2ccccc2[N+](=O)[O-])o1)C(N)=O	39	0	5	54*	-4	8
O=c1nc(NN=C/C=C/c2ccccc2)cn[nH]1	.	.	11	.	.	.
COc1ccc(NC(=O)C(=O)NCC2CCCN2S(=O)(=O)c2ccc(C)cc2)cc1 (stereo unspecified)	78*	14	5	.	.	.
Cc1ccc(O)c(C(=O)c2cnc3c(c2)COc2ccccc2-3)c1	-13	-15	.	-11	-3	9
CC(=NO)C(C)(C)Nc1ccc(Br)cc1	.	.	7	.	.	.
CC(Cc1ccccc1)=NNc1ccc([N+](=O)[O-])cc1[N+](=O)[O-]	-10	1	3	-6	.	.
COc1ccc(CC(NC(C)=O)C(=O)NC2CCN(C(=O)c3ccncc3)CC2)cc1OC (stereo unspecified)	-24	8	.	1	1	-5
CCOC(=O)c1ccc(CNCc2ccccc2)cc1	-37	1	5	-5	9	13
CCCCc1cc(=O)oc2c(CN(CC)CC)c(O)c(Cl)cc12	-26	-3	9	-2	1	52*
O=C(O)c1ccc(NC(=O)C2(c3ccccc3)CCCC2)cc1	-27	-2	4	3	8	17
Cc1cc(C)c(C)c(OCCNCc2ccccc2)c1	-37	3	15	8	1	52*
Cc1ccc(S(=O)(=O)NC(=O)Nc2ccc(N(C)C)cc2)cc1	-33	-30	12	9	3	52*
O=c1[nH]nc(Cc2ccccc2)c2ccccc12	-16	3	19	-1	0	-12
NC(=O)C1CCN(C(=O)c2cc(-c3ccc(Cl)cc3)nc3ccccc23)CC1	-20	-10	6	2	.	.
O=c1c(O)cccc2cc(O)c(O)c(O)c12	8	9	10	281*	0	.
O=C(ON=C1CCCc2occc21)c1ccc(Cl)cc1Cl	.	.	8	.	.	.
Cc1cccc(C(=O)N=c2c(C#N)cc3c(=O)n4cccc(C)c4nc3n2Cc2ccco2)c1	-5	-3	-5	54*!	-1	-12
CCCCOC(=O)Cn1c2ccc(OC)cc2c2nc3ccccc3nc21	-18	-4	2	215*	-3	19
COc1ccc([N+](=O)[O-])cc1NC(=O)Cn1ccsc1=N	-4	-21	6	5	2	51*
Cc1c(C(=O)NC2CCOC2)oc2c(F)cccc12 (stereo unspecified)	-79	-2	7	8	-5	53*
O=C(CN1CCN(c2ccc(O)cc2)CC1)Nc1cc(S(=O)(=O)N2CCCC2)ccc1Cl	0	0	16	-15	-3	10
CCn1c2c(c3cc(Br)ccc31)CCCC2=NO	.	.	4	.	.	.
CC(Cc1ccccc1)[N+]([O-])=Cc1ccc(C(F)(F)F)cc1 (stereo unspecified)	.	.	25	.	.	.
COc1ccc2c(c1)OCC1C2N2C(=O)CN(Cc3ccc(C)cc3)C(=O)[C@@]2(C)C1c1ccccc1 (stereo partly specified)	.	.	4	.	.	.
SMILES	PrP UTR inh	PrPC surface inh	Mtb hypoxia rep	MazF activator	SARS 3CLpro inh	VHR inh abs
CCC(=O)Nc1cc2c(C)cc(=O)oc2cc1C	-3	0	.	3	1	56*
C[C@H]1CCC[C@@H](O)CCC/C=C/c2cc(O)cc(O)c2C(=O)O1	3	-7	.	3	0	24
Cc1cc(C)cc(NCc2cc3c(cc2[N+](=O)[O-])OCO3)c1	-3	0	4	-2	-1	42
CN(C(=O)COC(=O)c1cc([N+](=O)[O-])ccc1N1CCCC1)C1CCS(=O)(=O)C1 (stereo unspecified)	-14	-21	-1	4	-1	51*
Fc1ccc(CSc2nc3ccccc3[nH]2)c2ccccc12	0	-11	.	54*	6	14
CCCc1cc(=O)oc2c(C)c(OCC(=O)NCCCN3CCOCC3)ccc12	3	-6	5	9	-7	53*
COC(=O)c1c(/N=C/N(C)C)sc2c1CCN(c1ncc(C(F)(F)F)cc1Cl)C2	-11	1	.	51*	4	-4
COCc1nnc(NS(=O)(=O)c2ccc([N+](=O)[O-])cc2)s1	-31	-28	65*	23	3	-2
CN(C)C(=O)C(=Cc1cccc(Oc2ccccc2)c1)NC(=O)c1ccccc1	.	.	2	.	.	.
Nc1nnc(-c2ccncc2)s1	-10	-1	4	4	1	22
C=C1C(=O)OC2CC(C)C3C=CC(=O)C3(C)C(O)C12 (stereo unspecified)	26	.	.	-13	.	.
CCOc1ccc(NC(=O)CCC(=O)NN=C2CCCc3ccccc32)cc1	.	.	-7	.	.	.
CCC1Oc2ccc(C)cc2N(CC(=O)NCCCN2CCCCC2C)C1=O (stereo unspecified)	-27	-5	.	12	-3	58*
O=C(Nc1cc(Sc2ccccn2)cc([N+](=O)[O-])c1)c1cccc(Cl)c1	-24	-7	-8	76*	4	13
Cc1ccc(-n2nnc3c(=O)n(Cc4cc(C)ccc4C)cnc32)cc1	-9	1	2	-2	3	52*
CCCCCCCCCCCCN1C(CC(C)=O)c2cc(C(F)(F)F)ccc2S1(=O)=O (stereo unspecified)	.	.	14	.	.	.
CCc1cc(CNC(=O)c2ccc(OC)c(OC3CCN(C(C)C)CC3)c2)on1	-22	-3	-10	4	-4	57*
CC(C)CC(NC(=O)c1nc[nH]c1C(=O)NC(CC(C)C)C(=O)OCc1ccccc1)C(=O)OCc1ccccc1 (stereo unspecified)	.	.	4	.	.	.
Nc1nc(N)c2cc(S(=O)(=O)c3ccc4ccccc4c3)ccc2n1	.	11	.	53*	.	.
CC(=O)ON=C(N)Cc1ccc(-c2csnn2)cc1	.	.	14	.	.	.
O=C1c2cccc3c(N4CCCCC4)ccc(c23)C(=O)N1c1cccc(O)c1	-48	-4	5	24	0	33
CCn1cc(C=C2C(=O)c3ccccc3C2=O)c2ccccc21	-26	-1	3	+	0	-11
CN(C)S(=O)(=O)c1ccc2nc(NC(=O)c3cccnc3)sc2c1	-39	1	3	-5	-1	11
O=C(O)CCC(=O)N1N=C(c2ccc(Br)cc2)CC1c1ccc(Br)cc1 (stereo unspecified)	-30	4	.	-2	1	56*
COc1cc(C=NNC(=O)CCc2ccccc2)ccc1O	.	.	4	.	.	.
O=C1/C(=N\S(=O)(=O)c2cccs2)C([n+]2cccc(Cc3ccccc3)c2)=C([O-])c2ccccc21	-9	.	2	271*	-8	13
COc1ccccc1NS(=O)(=O)c1ccc2c(c1)OCCO2	6	7	-5	-2	-4	58*
